The panel holds about 83,000 compounds, 20% with a hit somewhere; the sample as a whole holds those more often.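 Each cell line was grown in a 96-well plate and treated with one concentration of compound for 48 hours. Values below 10 were considered active.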 Active and inactive are the calls of the source.
Tested on: HL-60(TB) leukemia
Assay: NCI-60 one-dose screen, 48 h (100 = growth as untreated, 0 = no growth, -100 = all killed)
Conditions: 10 µM unless noted

## O=C1CCCCCCCCC(O)C(O)CCCC(c2cccs2)O1 (stereo not drawn)
  growth: 77.9% (inactive)

## COc1c(C(=O)/C=C/c2ccc(C)o2)c(O)cc2occc12
  growth: 44.6% (inactive)

## Cn1cc(-c2csc(-c3cn(C(=O)OC(C)(C)C)c4ccccc34)n2)c2ccnc(Cl)c21
  growth: 67.5% (inactive)

## CCOC(=O)C1=C(C)NC(C)=C(C(=O)OCC)C1c1cc(Br)c(O)c(OC)c1
  growth: 6.74% (active)

## N#Cc1c(-c2ccc(Cl)cc2)csc1NC(=O)Nc1ccc(Cl)c(C(F)(F)F)c1
  growth: -34.2% (active)

## Cc1ccc2nc(-c3ccc(N=Cc4ccccc4O)cc3)sc2c1
  growth: 77.7% (inactive)

## C/C(=C(\c1ccc(OCCCN(C)C)cc1)c1ccc(OC(=O)Cc2ccccc2)cc1)c1ccc(Cl)cc1
  growth: 78% (inactive)

## N[C@H]1CCC[C@@H]1NCCCCN1C(=O)c2cccc3cccc(c23)C1=O
  growth: 85.5% (inactive)

## O=C1C(Nc2ccccn2)=C(I)C(=O)c2ncccc21
  growth: -55.5% (active)

## COc1ccc(-n2c(C)cc(-c3ccccc3)c2C)cc1
  growth: 23.2% (inactive)

## Cl.Fc1c[c-]c(-c2ccccn2)c(F)c1.[Pt].c1ccc([PH+](c2ccccc2)c2ccccc2[PH+](c2ccccc2)c2ccccc2)cc1
  growth: -24.7% (active)

## CC(=O)Nc1cc2c(cc1Cl)Cc1cc(Cl)ccc1-2
  growth: 114% (inactive)

## O=C(O)COc1ccc(Cl)cc1C1CCCCC1
  growth: 116% (inactive)

## Cc1ccc2c(n1)C(=O)C(Cl)=C(Nc1ccc(N3CCN(C)CC3)cc1)C2=O
  growth: -46.7% (active)

## Cn1cc(-c2nonc2-c2cn(C)c3ccc(Br)cc23)c2ccccc21
  growth: -18.9% (active)

## O=Cc1c(OCc2cnnn2CC(=O)Nc2ccc(Br)cc2)ccc2ccccc12
  growth: 105% (inactive)

## Cc1ccc(CN2CCC(C(=O)Nc3ccc(-c4cc5ccccc5[nH]4)cc3)CC2)o1
  growth: 13.7% (inactive)

## Clc1ccc(-c2noc(/C=C\c3ccccc3)n2)cc1
  growth: 94% (inactive)

## Nc1nc(N)c2nc(CNc3ccc(C(=O)CC(CCC(=O)O)C(=O)O)cc3)cnc2n1 (stereo not drawn)
  growth: 49% (inactive)

## COc1cc2c(cc1OCCCOc1cc3c(cc1OC)C(=O)N1CC(F)(F)C[C@H]1C=N3)N=C[C@@H]1CC(F)(F)CN1C2=O
  growth: -12.2% (active)

## CCN1C(=O)N(CC)C2C1NN=c1s/c(=C\c3ccc(OC)cc3)c(=O)n12 (stereo not drawn)
  growth: -45.9% (active)

## Nc1nc(N)c2c(n1)NC(c1cccc(Nc3ccnc4cc(C(F)(F)F)ccc34)c1)CC(c1ccc(F)cc1)=N2 (stereo not drawn)
  growth: 17.8% (inactive)

## Cc1nn(-c2ccccc2)c(Cl)c1/C=C(/NC(=O)c1ccccc1)c1nc2ccccc2[nH]1
  growth: 85.5% (inactive)

## Cc1ccc(NC(=O)c2ccccc2Cl)cc1
  growth: 86.1% (inactive)

## CC(C)c1ccc(Nc2n[nH]c(=S)s2)cc1
  growth: 97.7% (inactive)

## CN(C)c1ccc(/C=C/C2=[N+](C)c3ccccc3C2(C)C)cc1
  growth: -18.4% (active)

## CC1NC(=O)NC1CCCCCC(=O)O (stereo not drawn)
  growth: 107% (inactive)

## Cc1ccccc1NC(=O)N/C(N)=N/c1nc(-c2cccc([N+](=O)[O-])c2)cs1
  growth: 6.06% (active)

## CO[C@]12C=C/C(=C(/C(=O)OCc3cccnc3)C(=O)CCCCCCCC[C@]3(OC)C=C/C(=C(/C(=O)OCc4cccnc4)C(=O)CCCCCCCC1)O3)O2
  growth: -29.3% (active)

## COc1cc(C2=NOC(c3cc(OC)c(OC)c(OC)c3)C2)ccc1OCCCCOc1cc2c(cc1OC)C(=O)N1CCC[C@H]1C=N2 (stereo partly drawn)
  growth: -22.7% (active)

## Fc1ccc(-c2nnc(-c3c(-c4ccc(F)cc4)nc4ccccn34)o2)cc1
  growth: 103% (inactive)

## Cc1ccc(C)c(-n2c(-c3ccc(Br)cc3)csc2=NC(=O)c2ccccc2F)c1
  growth: -21.6% (active)

## COc1ccc(C(=O)n2nc(-c3ccccc3)nc2N)cc1OC
  growth: 80% (inactive)

## Cc1ccc2c(c1)C(=O)/C(=C/c1ncc([N+](=O)[O-])n1C)O2
  growth: -13% (active)

## COc1cccc(-c2nc3sccn3c2-c2cccc(S(C)(=O)=O)c2)c1
  growth: 98.3% (inactive)

## O=[N+]([O-])c1cccc(-c2ncc(-c3ccc(Cl)cc3Cl)[nH]2)c1
  growth: 70.1% (inactive)

## COC(=O)CCC/C=C\C[C@H]1C=CC(=O)/C1=C/C[C@@H](O)C/C=C\CC(F)(F)F
  growth: 1.03% (active)

## C=CCOc1ccc2c(c1)CC[C@@H]1[C@@H]2CC[C@]2(C)C(=O)/C(=N/O)C[C@@H]12
  growth: -28.4% (active)

Source: PubChem BioAssay (NCI)
